In PubChem BioAssay AID1851 (National Center for Advancing Translational Sciences (NCATS), 2009):
Out of some 16,000 compounds screened, about 5,800 (36%) were called active. Roughly 23% stayed inconclusive and do not appear here. Calls follow the shape of the dose curve; as a rule, active = well fitted curve in the direction sought with a large enough effect; inconclusive = small, poorly fitted or top-dose-only effect, or effect the other way; inactive = no such curve, though single readings can be large or run the other way. Some of the results follow.

These molecules were tested against Cytochrome P450 2C19 (Homo sapiens) (UniProt P33261) (assay: Cytochrome panel assay with activity outcomes). Details: recombinant CYP, pro-luciferin dealkylation, luminescence, p450-cyp2c19; series mostly up to 57.1 µM; activity, negative = inhibition: at the top concentration.
Sequence of Cytochrome P450 2C19 (Homo sapiens) (P33261 whole entry, looked up): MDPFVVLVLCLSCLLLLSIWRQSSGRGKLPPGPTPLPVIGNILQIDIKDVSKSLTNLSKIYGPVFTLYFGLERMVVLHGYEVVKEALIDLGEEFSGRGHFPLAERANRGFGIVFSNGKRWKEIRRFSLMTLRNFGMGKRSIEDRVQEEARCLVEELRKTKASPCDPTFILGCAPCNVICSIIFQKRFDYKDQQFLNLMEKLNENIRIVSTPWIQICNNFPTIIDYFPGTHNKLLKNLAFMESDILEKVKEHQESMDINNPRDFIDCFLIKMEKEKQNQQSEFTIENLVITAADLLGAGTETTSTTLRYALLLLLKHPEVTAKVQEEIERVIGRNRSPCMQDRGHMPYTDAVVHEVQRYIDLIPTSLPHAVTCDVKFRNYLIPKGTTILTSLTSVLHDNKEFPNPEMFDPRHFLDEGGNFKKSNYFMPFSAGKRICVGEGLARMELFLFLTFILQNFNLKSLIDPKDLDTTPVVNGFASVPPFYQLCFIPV
% is scaled to controls: 0 for no effect and ±100 for the full control effect.

| SMILES | AC50 | activity, negative = inhibition |
| --- | --- | --- |
| COc1ccc(N2CCN(C(=S)Nc3cc(C)ccc3C)CC2)cc1 | 5.62 µM (active) |  |
| CC(C)(C)C(=O)OCc1cn(-c2ccc(Cl)cc2)nn1 | 8.91 µM (active) |  |
| O=C(Cn1cnc([N+](=O)[O-])c1)NCc1ccc(F)cc1 |  | -0.808% (inactive) |
| Cc1ccc(-n2c(C)nnc2SCC(=O)N2CCc3ccccc3C2)cc1C | 22.4 µM (active) |  |
| CC1CCCC(C)N1C(=O)c1ccccc1Nc1ccc(SC(F)F)cc1 (stereo not drawn) | 1.12 µM (active) |  |
| COc1ccc(-c2csc3c2[N+]2=CCC=C2C3=O)cc1 | 3.98 µM (active) |  |
| CC(=O)CCCCn1c(=O)c2c(ncn2C)n(C)c1=O |  | -8.94% [at 25.6 µM] (inactive) |
| Cc1ccc2oc(-c3cccc(NC(=S)NC(=O)/C=C/c4ccco4)c3)nc2c1 | 6.31 µM (active) |  |
| Cc1ccc(CS(=O)(=O)CCC(=O)N2CCOCC2)cc1 |  | -8.97% (inactive) |
| COc1ccccc1CNc1ccnc(-c2ccc(N(C)C)cc2)n1 | 10 µM (active) |  |
| O=C(Nc1ccc2c(c1)nc1n2CCN(C2CCCCC2)C1)NC1CCCCC1 | 14.1 µM (active) |  |
| c1nc(NCCc2cnc[nH]2)c2[nH]cnc2n1 |  | -12.5% [at 11.4 µM] (inactive) |
| C/C(CC(=O)NCc1ccco1)=N\NC(=O)Cc1ccccc1 |  | -5.7% (inactive) |
| O=C(Oc1ccc(C(=S)N2CCOCC2)cc1Br)c1cc(Cl)ccc1Cl |  | -6.53% (inactive) |
| CC(C)Oc1ccc2ccccc2c1C=O | 10 µM (active) |  |
| COc1cccc(-c2nccc(NCc3ccccc3)n2)c1 | 7.94 µM (active) |  |
| CNCCCCCCCCSc1nc(C(C)C)ccc1C(=O)c1cccs1 | 15.8 µM (active) |  |
| Cc1cccc(OC(=O)CN2C(=O)C3C4CCC(C4)C3C2=O)c1C (stereo not drawn) | 3.98 µM (active) |  |
| COc1ccccc1-c1nc(N2CCN(C)CC2)c2ccccc2n1 |  | 1.78% (inactive) |
| c1ccc2c(N3CCNCC3)nc(-c3ccc4c(c3)OCO4)nc2c1 |  | -12% (inactive) |
| COc1ccccc1CNc1nc(-c2cccc(C#N)c2)nc2ccccc12 | 3.98 µM (active) |  |
| NCC[C@H](O)C(=O)N[C@H]1C[C@@H](N)[C@@H](O[C@H]2O[C@@H](CN)[C@@H](O)[C@@H](O)[C@@H]2O)[C@@H](O)[C@@H]1O[C@H]1O[C@@H](CO)[C@@H](O)[C@@H](N)[C@@H]1O |  | 8.94% [at 25.6 µM] (inactive) |
| O=[N+]([O-])c1cc(/C=N/N2CCN(C3c4ccccc4-c4ccccc43)CC2)ccc1Cl |  | 1.97% (inactive) |
| COc1ccccc1-c1cc(C(=O)Nc2cc(C)n(Cc3ccc(Cl)cc3)n2)no1 | 2.51 µM (active) |  |
| Cc1cc(Cc2cc(Cc3cc(C)cc(C(C)(C)C)c3O)c(C)cc2C)c(O)c(C(C)(C)C)c1 | 1 µM (active) |  |
| Cc1ccccc1-c1cc(NCCN2CCOCC2)ncn1 |  | -8.59% (inactive) |
| CCC(Sc1nc(=O)cc(N)n1CCc1ccccc1)C(=O)Nc1ccccc1C#N (stereo not drawn) | 11.2 µM (active) |  |
| c1cncc(-c2cncnc2NCc2cccs2)c1 |  | -41.8% (inactive) |
